Results on nine compounds are retold here after PubChem BioAssay.

Test [1] is described as follows: A549 cell viability effects, profiling panel, calcein-AM fluorescence, 48 h, basal (AID 1162). Note: test concentration not given here. The settings on record: higher = more signal.
A short description of test [2]: adipocyte viability effects, profiling panel, cell-based, 3T3-L1 adipocytes, calcein-AM fluorescence, 48 h, basal (AID 1163). Note: test concentration not given here. Particulars: 3T3-L1 adipocytes viability, higher = more signal.
A short description of test [3]: HepG2 cell viability effects, profiling panel, calcein-AM fluorescence, 48 h, basal (AID 1164). Note: test concentration not given here. The settings on record: higher = more signal.
A short description of test [4]: MM1S cell viability effects, profiling panel, calcein-AM fluorescence, 48 h, basal (AID 1165).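 Note: viability of MM1S multiple myeloma cells under basal unstimulated conditions; test concentration not given here.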 The settings on record: higher = more signal.
Test [5] can be described thus: basal RPMI8226 viability, no added stimulus, profiling panel, cell-based, calcein-AM fluorescence, 48 h, PK04 Diversity Set (AID 1166).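 Note: cells grown under basal conditions without added stimulus; test concentration not given here.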 The settings on record: RPMI8226 myeloma viability, higher = more signal.
The nature of test [6]: basal HepG2 mitochondrial membrane potential changes, profiling panel, cell-based, JC-1 fluorescence, 24 h, 100 nL compound (AID 1167). Note: test concentration not given here. The settings on record: higher = more signal.
A short description of test [7]: basal 3T3-L1 adipocyte mitochondrial potential changes, profiling panel, cell-based, JC-1 fluorescence, 3T3-L1 adipocytes, 24 h, 100 nL compound (AID 1168). Note: test concentration not given here. The settings on record: JC-1 mitochondrial fluorescence, higher = more signal, called active from +8 up or from −8 down.
Test [8] in a line: basal RPMI8226 mitochondrial membrane potential changes, profiling panel, cell-based, JC-1 fluorescence, 24 h, 100 nL compound (AID 1169). Note: test concentration not given here. The settings on record: RPMI8226 myeloma, JC-1 mitochondrial potential fluorescence, higher = more signal.
The nature of test [9]: basal MM1S mitochondrial membrane potential changes, profiling panel, cell-based, JC-1 fluorescence, 24 h, 100 nL compound (AID 1170). Note: test concentration not given here. Particulars: higher = more signal.
A short description of test [10]: A549 lung cancer cell viability effects, profiling panel, resazurin fluorescence, 24 h, PK04 Diversity Set (AID 1171). Note: test concentration not given here. Particulars: higher = more signal, called active from +8 up or from −8 down. For orientation: Resazurin is reduced to fluorescent resorufin, in cell work by metabolically active cells.
Test [11] in a line: HepG2 liver cancer cell viability effects, profiling panel, resazurin fluorescence, 24 h, PK04 Diversity Set (AID 1172). Note: test concentration not given here. Particulars: higher = more signal.
Test [12] is described as follows: basal S. cerevisiae growth modulation, no modifier, primary screen, OD600, strain BY4716, 24 h, basal condition (AID 1173). The settings on record: OD600, 24 h, higher = more signal, called active from +8 up or from −8 down.
A short description of test [13]: MM1S myeloma cell viability, profiling panel, resazurin fluorescence, basal, 24 h, PK04 Diversity Set (AID 1174).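 Note: MM1S multiple myeloma cell line; test concentration not given here.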 The settings on record: higher = more signal, called active from +8 up or from −8 down.
Test [14] deals with Dihydroorotate dehydrogenase (quinone), mitochondrial (Plasmodium falciparum (isolate 3D7)) (UniProt Q08210). In words: PfDHODH enzyme inhibitors, primary screen, biochemical, C-terminal His tag, absorbance 600 nm (AID 1175).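 Note: recombinant parasite enzyme with a five histidine tag at its C terminus; test concentration not given here.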 The settings on record: DCIP absorbance 600 nm, higher = more signal, called active from +8 up or from −8 down.
Test [15] in a line: P. aeruginosa biofilm formation inhibitors, primary screen, strain PAO1, LB-PBS medium, absorbance 600 nm (AID 1176). Note: test concentration not given here. The settings on record: P. aeruginosa PAO1 growth/biofilm, A600, 12 h; higher = more signal.
Test [16] in a line: S. cerevisiae RM11-1a growth modifiers, primary screen, strain RM11-1a, OD600, basal, 24 h (AID 1177).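 Note: cultures grown under basal conditions with no added stressor; test concentration not given here.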 Particulars: OD600, 24 h, higher = more signal, called active from +8 up or from −8 down.
A short description of test [17]: E. coli acrAB mutant growth effects, primary screen, E. coli filamentation inducers, strain DRC39, OD650, 24 h (AID 1178).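 Note: growth measured as culture turbidity by optical density at 650 nm; test concentration not given here.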 Particulars: higher = more signal, called active from +8 up or from −8 down.
Test [18] is described as follows: E. coli acrAB mutant growth effects, primary screen, E. coli filamentation inducers, strain DRC39, OD650, 48 h (AID 1179).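 Note: screen aims at cell division blockers that make cells filament.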 Particulars: E. coli DRC39 delta-acrAB growth, higher = more signal, called active from +8 up or from −8 down.
A short description of test [19]: RPMI8226 myeloma cell viability, profiling panel, resazurin fluorescence, basal, 24 h, PK04 Diversity Set (AID 1180).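 Note: RPMI8826 multiple myeloma cell line at 5000 cells per well; test concentration not given here.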 Particulars: higher = more signal.
Test [20] has as its target E3 ubiquitin-protein ligase XIAP (Homo sapiens) (UniProt P98170). Kind of test: XIAP binders, primary screen, biophysical, small-molecule microarray, fluorescence 635 nm (AID 1181).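 Note: score merges 667 nm emission and signal to noise over triplicate slides.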 The settings on record: small-molecule microarray binding, higher = more signal.

The structures appear in SMILES notation. Activity calls are given as the source filed them. Unless noted, the rule behind the calls is not given here.

E3 ubiquitin-protein ligase XIAP (Homo sapiens), sequence (P98170 whole entry, looked up): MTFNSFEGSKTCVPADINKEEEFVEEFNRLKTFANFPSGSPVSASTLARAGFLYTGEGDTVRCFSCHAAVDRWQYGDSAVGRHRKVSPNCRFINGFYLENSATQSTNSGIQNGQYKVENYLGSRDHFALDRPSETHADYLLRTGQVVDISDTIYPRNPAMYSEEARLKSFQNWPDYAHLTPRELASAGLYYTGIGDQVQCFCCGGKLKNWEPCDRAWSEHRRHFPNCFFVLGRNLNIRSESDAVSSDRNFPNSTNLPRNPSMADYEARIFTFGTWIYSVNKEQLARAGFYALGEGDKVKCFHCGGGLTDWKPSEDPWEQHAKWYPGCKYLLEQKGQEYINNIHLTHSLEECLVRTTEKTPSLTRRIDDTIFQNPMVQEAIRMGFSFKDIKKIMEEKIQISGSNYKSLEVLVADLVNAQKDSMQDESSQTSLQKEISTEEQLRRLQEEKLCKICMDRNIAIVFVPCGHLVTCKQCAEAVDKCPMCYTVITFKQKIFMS
Dihydroorotate dehydrogenase (quinone), mitochondrial (Plasmodium falciparum (isolate 3D7)), sequence (Q08210 whole entry, looked up): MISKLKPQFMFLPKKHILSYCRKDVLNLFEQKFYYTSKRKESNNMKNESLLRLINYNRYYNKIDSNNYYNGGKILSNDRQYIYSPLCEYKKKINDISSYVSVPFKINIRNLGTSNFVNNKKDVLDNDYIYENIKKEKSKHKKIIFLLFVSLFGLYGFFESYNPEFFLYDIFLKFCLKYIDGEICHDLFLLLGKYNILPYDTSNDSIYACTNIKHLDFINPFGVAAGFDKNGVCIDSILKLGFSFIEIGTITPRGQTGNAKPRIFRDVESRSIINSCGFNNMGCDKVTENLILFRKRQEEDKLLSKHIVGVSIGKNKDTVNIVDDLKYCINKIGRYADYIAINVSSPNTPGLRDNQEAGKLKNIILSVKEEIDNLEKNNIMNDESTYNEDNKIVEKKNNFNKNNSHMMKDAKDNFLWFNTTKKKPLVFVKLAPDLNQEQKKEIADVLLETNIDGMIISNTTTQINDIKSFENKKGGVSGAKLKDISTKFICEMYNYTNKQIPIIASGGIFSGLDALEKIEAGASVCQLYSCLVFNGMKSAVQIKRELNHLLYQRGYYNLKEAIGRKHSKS

In the case of `CC(C)[Si]1(C(C)C)OCc2cc(C3CC3)nc(-c3ccc(Oc4ccccc4)cc3)c21`, the z-score in test [1] was 1.25; in test [2] it was 0.676; in [3], 0.468; in test [4], -0.795; in test [5], -1.94; in [6], -2.33. In addition, the z-score is 0.138 (inactive) in test [7]; -0.989 in test [8]; 0.196 in test [9]; 2.94 (inactive) in [10]; 0.467 in test [11]; 1.64 (inactive) in test [12]. Also, the z-score in test [13] is 1.03 (inactive); in test [15], 0.173 (inactive); in [16], 2.12 (inactive); in [17], 0.362 (inactive); in [18], 0.0518 (inactive); in test [19] it was -0.497. Besides, the composite z-score was 0.483 (inactive) in test [14] and -0.299 in test [20].
For the compound `COC(=O)[C@@]1(Cc2ccc(OC)cc2)[C@H]2c3cc(C(=O)N4CCCC4)n(CCc4c[nH]c5ccc(OC)cc45)c3C[C@H]2CN1C(=O)c1ccccc1`, the z-score is -1.19 in test [1]; -0.791 in test [2]; -0.636 in [3]; -1.52 in [4]; -3.62 in test [5]; -0.205 in test [6]. The z-score is -1.04 (inactive) in [7]; -0.819 in [8]; -1.86 in [9]; -2.3 (inactive) in test [10]; -1.23 in [11]; 1.26 (inactive) in test [12]. The z-score in test [13] was -3.31 (inactive); in test [15] it was 1.54 (inactive); in test [16], 0.708 (inactive); in [17], -0.456 (inactive); in test [18], -0.0765 (inactive); in test [19], -3.35. Further, the values for the composite z-score in test [14] and in test [20] were -0.112 (inactive) and 0.123, respectively.
Take `CCCCC=C[C@@H](NC(=O)OCc1ccccc1Cl)c1ccccc1`: the z-score is -1.28 in [1]; -1.2 in test [2]; -0.661 in test [3]; -0.919 in test [4]; -0.871 in test [5]; 0.359 in test [6]. Also, the z-score in test [7] is -0.337 (inactive); in [8] it was -0.623; in test [9], -1.03; in test [10] it was 0.297 (inactive); in [11], -0.656; in test [12] it was 1.33 (inactive). Besides, the z-score in [13] is -1.19 (inactive); in test [15], 0.84 (inactive); in [16], 1.48 (inactive); in test [17], -1.32 (inactive); in test [18] it was -0.892 (inactive); in [19], -1.2. In addition, the composite z-score in test [14] is 0.0518 (inactive); in test [20] it was 0.0137.
On to `Cc1ccc(S[C@]2(C(=O)NCC(F)(F)F)CC(=O)N(Cc3cc(C(F)(F)F)cc(C(F)(F)F)c3)[C@@H]2c2ccc(CO)cc2)cc1`, for which the z-score was 0.0806 in test [1]; -0.547 in test [2]; 0.643 in test [3]; -0.783 in test [4]; -0.759 in test [5]; -0.693 in test [6]. Besides, the z-score in test [7] is -0.658 (inactive); in test [8] it was 0.213; in test [9], -0.299; in test [10] it was -0.45 (inactive); in [11], -0.686; in test [12] it was 0.438 (inactive). Further, the z-score in test [13] was -0.266 (inactive); in test [15], 0.214 (inactive); in test [16], -0.145 (inactive); in test [17], -0.362 (inactive); in test [18], -0.615 (inactive); in test [19], -0.445. The composite z-score in [14] was -13.9 (active); in test [20], -0.241.
On to `CCCCC(CC)C(O)C1C=CC2C(=O)N(c3ccccc3)C(=O)C2N1Nc1ccc(C#N)cc1` (stereo not given), for which the z-score is 1.99 in test [1]; -0.494 in test [2]; 2.34 in [3]; 0.0084 in test [4]; 0.368 in [5]; -1.31 in test [6]. For the same compound, the z-score in test [7] is -1.61 (inactive); in [8], 0.0604; in test [9], -0.679; in [10] it was 0.857 (inactive); in test [11], -0.0318; in test [12] it was -0.847 (inactive). Besides, the z-score in [13] was -0.67 (inactive); in test [15], 1.7 (inactive); in [16], 0.913 (inactive); in test [17], 0.248 (inactive); in test [18], 0.0706 (inactive); in test [19], -0.661. For the same compound, the composite z-score in test [14] was 0.215 (inactive); in test [20], 0.212.
With `O=C(O)[C@@H]1[C@@H]2C(=O)N(c3ccccc3)C(=O)[C@@H]2C[C@@H]1Sc1ccccc1`, the z-score was -0.653 in test [1]; -0.832 in [2]; -1.32 in test [3]; -0.939 in [4]; -0.616 in test [5]; -0.829 in [6]. For the same compound, the z-score was -0.867 (inactive) in [7]; 0.718 in test [8]; -0.773 in [9]; 0.0964 (inactive) in [10]; -0.303 in test [11]; 0.308 (inactive) in [12]. For the same compound, the z-score in test [13] was -0.832 (inactive); in test [15], 0.546 (inactive); in [16] it was 1.48 (inactive); in test [17] it was -0.719 (inactive); in test [18], -1.3 (inactive); in test [19], -1.09. Moreover, the composite z-score in test [14] is 1.2 (inactive); in test [20] it was -0.0907.
As for `COCCOC(=O)N1C(=O)[C@@]2(c3cc(C#CC4(O)CCCCCC4)ccc31)[C@H](C(=O)N1CCc3cc(OC)c(OC)cc3C1)[C@H]1C(=O)O[C@H](c3ccccc3)[C@H](c3ccccc3)N1[C@@H]2c1ccc(OCCO)cc1`, the z-score in [1] was -0.111; in test [2] it was 0.172; in test [3], -0.653; in test [4], -1.83; in test [5] it was -0.468; in test [6] it was -0.32. The z-score is 0.354 (inactive) in test [7]; -0.542 in test [8]; -1.39 in [9]; -0.317 (inactive) in test [10]; -0.614 in test [11]; 1.66 (inactive) in [12]. Moreover, the z-score was -0.935 (inactive) in test [13]; 3.41 (inactive) in [15]; 2.54 (inactive) in test [16]; -0.201 (inactive) in [17]; 0.389 (inactive) in test [18]; -0.607 in test [19]. Further, the values for the composite z-score in test [14] and in test [20] were -0.494 (inactive) and 0.107, respectively.
For `COC(=O)c1c(CC[C@@H](CO)NC(=O)N[C@@H](C)Cn2cc(-c3ccccn3)nn2)oc(C(C)=O)c1C(=O)OC`, the z-score in test [1] was -0.495; in test [2] it was 0.526; in test [3] it was -0.239; in test [4] it was 0.226; in test [5] it was -0.858; in test [6], -0.182. Further, the z-score in test [7] is -0.857 (inactive); in [8], -0.181; in test [9], -0.0849; in [10] it was -1.38 (inactive); in [11], -0.962; in test [12] it was -0.369 (inactive). The z-score is 0.0168 (inactive) in test [13]; -0.109 (inactive) in test [15]; -0.37 (inactive) in [16]; -0.207 (inactive) in test [17]; -0.605 (inactive) in test [18]; -0.921 in test [19]. The composite z-score is -2.74 (inactive) in [14] and 0.0808 in test [20].
For `CCCC=C(CCC)[C@@H](NC(=O)C(C)(C)C)c1ccc(C(=O)OC)cc1`, the z-score in test [1] is -1.01; in [2] it was -0.886; in [3], -0.47; in test [4] it was -0.695; in test [5], -2.08; in test [6], 3.69. Also, the z-score in [7] was -0.614 (inactive); in test [8], -0.118; in test [9], -0.459; in [10], 0.821 (inactive); in test [11], 1.35; in test [12], 1.3 (inactive). In addition, the z-score is -0.0387 (inactive) in test [13]; 0.122 (inactive) in test [15]; 1.17 (inactive) in test [16]; -0.187 (inactive) in [17]; 0.0571 (inactive) in test [18]; -0.0244 in [19]. For the same compound, the composite z-score in test [14] was 0.0907 (inactive); in test [20] it was -0.34.
